HSF1 activator: increases HSF-1 driven luciferase reporter signal | NIH3T3-HGL HSF-1 luciferase reporter, MG132, 8 h; 100% = twice DMSO control signal | activation, % at 9 µM | 300,000 compounds, 1.7% hits;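 active = mean replicate activation of at least 50% with a set share of replicates each reaching 50%; inconclusive = only one of those two conditions met; inactive = mean below 50% and too few replicates reaching it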
Wnt act: Wnt/beta-catenin pathway activation | Wnt/beta-catenin reporter cell assay, activator, plate reader | activation, % at 9.35 µM | 300,000 compounds, 1.2% hits | AID 743398; in the data active = activation above about 30%, passing the limit was not always enough; inconclusive = no clear call, values can overlap the other calls
MITF TRPM1 HTS: MITF TRPM1 promoter activation in melanoma cells | AID 588334 | SK-MEL-5 TRPM1-promoter luciferase, 24 h; % of positive control, neutral wells = 0 | activation, % at 12.5 µM | 300,000 compounds, 0.75% hits;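 active = mean activation of at least 80% with every replicate also reaching 80%; inconclusive = mean reaches 80% but some replicate falls short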
HSF1 inh: HSF1 inhibition; 300,000 compounds, 0.77% hits; NIH3T3-HGL HSE-luciferase, MG132-induced, luminescence 8 h; stronger effect = lower value; AID 2098; activity change, negative = inhibition, % at 7.5 µM (by protocol);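 active = more than half of replicate wells show activity change below -50%, luminescence cut by over half; inconclusive = some wells, but at most half, below -50%; inactive = no replicate well below -50%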;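 also: luciferase reports HSF-1 transcriptional activity via heat shock element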
esBAF inh: SWI/SNF esBAF complex inhibition; 350,000 compounds, 2% hits; mouse ES cells, Bmi1-luciferase knock-in reporter, 24 h; 100% = twice the neutral-well signal; reporter increase, % at 12.5 µM; in the data active = activation above about 40%; inconclusive = no clear call, values can overlap the other calls;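 also: a rise in the Bmi1 reporter signal indicates esBAF inhibition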
Hits are given with their value; – = inactive; ? = inconclusive; · = no result shown. Most compounds without a hit are left out; they make up all but 3.8% or so of the library.

SMILES	HSF1 activator	Wnt act	MITF TRPM1 HTS	HSF1 inh	esBAF inh
C[C@H]1CN([C@@H](C)CO)C(=O)c2cc(-c3cncnc3)cnc2O[C@@H]1CN(C)C(=O)CN1CCOCC1	·	·	·	·	–
C[C@@H]1CN([C@H](C)CO)S(=O)(=O)c2ccc(C#CC3CCCCC3)cc2O[C@@H]1CN(C)Cc1cccnc1	·	·	·	·	–
C[C@@H]1CN([C@@H](C)CO)C(=O)Cc2cc(N(C)C)ccc2O[C@H]1CN(C)C	·	·	·	·	–
COc1cccc(-c2cc(C(=O)NCc3ccco3)no2)c1	61	–	–	–	45
CO[C@H]1CN(C)C(=O)c2cc(NC(=O)Nc3ccc(F)cc3)ccc2OC[C@@H](C)NC[C@@H]1C	·	·	·	·	–
C[C@H](CO)N1C[C@H](C)[C@H](CN(C)S(C)(=O)=O)Oc2c(NS(=O)(=O)c3ccc(Cl)cc3)cccc2C1=O	·	·	·	·	–
COc1ccc(NC(=O)CSc2nnc(-c3cccc(O)c3)o2)cc1	–	–	–	–	–
O=S(=O)(c1ccc(OCc2nc3ccccc3s2)c(Cl)c1)N1CCOCC1	–	·	–	–	86
CCOc1cc(/C=N/Nc2ncnc(Cl)c2N)ccc1O	–	·	–	–	57
C[C@@H]1CN([C@@H](C)CO)C(=O)c2cc(NC(=O)Cc3cn(C)c4ccccc34)ccc2O[C@H]1CN(C)C	·	·	·	·	–
CNC(=O)C[C@H]1CC[C@@H]2[C@H](COC[C@@H](O)CN2Cc2ccc(Cl)c(Cl)c2)O1	·	·	·	·	–
C[C@@H]1CN([C@H](C)CO)C(=O)c2cc(C#Cc3ccc(F)cc3)cnc2O[C@H]1CN(C)S(C)(=O)=O	·	·	·	·	–
O=C(NCCc1ccc(F)cc1)Nc1ccc2c(c1)OCO2	–	48	–	–	·
CCOc1ccc(C(=O)N(CC)CC(=O)Nc2ccc3c(c2)OCCO3)cc1OCC	·	–	–	·	–
Cc1ccnc(SCC(=O)N2CCc3ccccc32)n1	–	–	86.0	–	55.8
Cc1cccc(C)c1NC(=O)CN	–	45	–	–	–
O=C(Nc1cccc2[nH]ncc12)c1ccc(F)cc1	–	–	96	–	–
O=C(Cc1ccc(F)cc1)Nc1nccs1	–	–	–	–	–
C[C@H]1CN([C@@H](C)CO)C(=O)c2cc(NC(=O)C3CC3)ccc2O[C@H]1CN(C)CC1CCCCC1	·	·	·	·	–
CC(C)(C)c1ccc(/C=C/C(=O)Nc2ccncc2)cc1	56	·	–	–	·
O=C(NC1CC1)c1ccc2c(Cl)c3c(nc2c1)CCCC3	–	–	–	–	47
Oc1ccc(/C=C/c2cc(O)cc(O)c2)cc1	–	–	104	–	–
CC(C)(C)c1cc(NC(=O)Nc2ccccc2)no1	–	41	113	–	–
Cc1ccc([C@H]2C[C@@H](O)[C@H](n3cc(C4CC4)nn3)CN2Cc2cccs2)cc1	·	–	·	·	–
O=C(Nc1nc2cc3c(cc2s1)OCO3)C1CC1	–	–	–	–	·
SMILES	HSF1 activator	Wnt act	MITF TRPM1 HTS	HSF1 inh	esBAF inh
CN1CCN(c2nc(-c3ccc(C(C)(C)C)cc3)nc3ccccc23)CC1	–	–	–	-80	–
Cc1ccc(SCC(=O)c2ccc[nH]2)cc1	–	–	–	–	61
C[C@@H]1CN([C@H](C)CO)C(=O)c2cc(C#Cc3cccnc3)cnc2O[C@H]1CN(C)Cc1ccc(F)cc1	·	·	·	·	–
Cc1cccc(NC(=O)CCC(=O)N/N=C/c2ccco2)c1	–	–	–	–	·
CCNC(=O)C[C@@H]1CC[C@@H]2[C@H](COC[C@H](O)CN2C(=O)Nc2ccc(C(F)(F)F)cc2)O1	·	·	·	·	–
O=C(CCN1C(=O)c2cccc3cccc(c23)C1=O)N1CCOCC1	–	–	83	–	53
CC(C)NC(=O)N(C)C[C@@H]1OCCCC[C@@H](C)Oc2ccc(NC(=O)Nc3cccc4ccccc34)cc2C(=O)N([C@@H](C)CO)C[C@@H]1C	·	·	·	·	–
CO[C@H]1CN(C)C(=O)c2cc(NC(=O)Nc3cccc(F)c3)ccc2OC[C@H](C)N(C)C[C@H]1C	·	·	·	·	–
CCN(CC(=O)Nc1ccc2c(c1)OCCO2)C(=O)c1ccc(C(F)(F)F)cc1	–	–	107	–	·
COc1cc(OC)cc(C(=O)NCC(=O)Nc2ccc(C)c(Cl)c2)c1	–	45.7	–	–	–
CC(C)c1ccc2[nH]c3c(c2c1)[C@@H]1CCN2C(=O)CCC[C@H](C3)[C@H]12	–	–	–	–	80.9
COc1cccc(NC(=O)c2ccccc2)c1	·	–	104.5	·	–
O=C(C[C@@H]1C=C[C@H](NC(=O)CC2CC2)[C@@H](CO)O1)NCC(F)(F)F	·	·	·	·	–
Cc1noc(C)c1C(=O)N1CCC(Cc2ccccc2)CC1	–	·	–	–	–
OC(c1ccccc1)c1ncc(-c2ccc(Cl)cc2)[nH]1 (configuration not stated)	·	–	·	·	47
Cc1c(Cl)ccc2c1NC(=O)[C@]21N[C@@H](CCC(N)=O)[C@H]2C(=O)N(c3ccc(F)cc3)C(=O)[C@H]21	–	–	·	–	–
Cc1ccc2cc3cc(C(=O)NCc4ccco4)oc3nc2c1	64	–	–	–	–
O=C(NCCSc1ccccc1)c1cccnc1	–	·	–	–	58
Cc1cc2c(ncn2C)c(NS(=O)(=O)c2ccccc2Cl)c1C	–	–	–	–	–
COC(=O)c1cc(Nc2cc(C)c3c(O)cccc3n2)cc(C(=O)OC)c1	–	–	–	–	–
O=C(NC1CCCCCCC1)c1cc([N+](=O)[O-])ccc1Cl	–	–	·	–	–
Cc1c(-c2nc(N)nc(Nc3ccc(F)cc3)n2)oc2ccccc12	–	–	–	–	62
CNC[C@H]1Oc2ccc(NS(=O)(=O)c3cccs3)cc2C(=O)N([C@@H](C)CO)C[C@@H]1C	·	·	·	·	–
Cc1ccccc1Nc1cc2ccccc2c(=O)[nH]1	–	·	–	–	·
O=C(COc1cc(Cl)c(Cl)cc1Cl)Nc1ccncc1	–	–	·	–	–
SMILES	HSF1 activator	Wnt act	MITF TRPM1 HTS	HSF1 inh	esBAF inh
CCOC(=O)c1sc(=NC(=O)c2cccs2)n(C)c1C	53	39	–	–	–
COc1ccc(Cn2c(-c3ccc(Br)cc3)c[n+]3ccccc23)cc1	62	58	–	–	–
O=C(CSc1ncccn1)NC(=O)NCc1ccco1	–	36	–	–	–
C[C@@H]1CN([C@H](C)CO)C(=O)c2cccc(NC(=O)Nc3ccc4c(c3)OCO4)c2O[C@H]1CN(C)Cc1ccc2c(c1)OCO2	·	·	·	·	–
Cc1nn(-c2ccccc2)c(N)c1N=O	–	–	·	–	·
COCCSc1nnc(NC(=O)c2ccc3c(c2)OCO3)s1	–	46.9	–	–	·
CC(C)NC(=O)N(C)C[C@@H]1Oc2ccc(NC(=O)Nc3ccc(C(F)(F)F)cc3)cc2C(=O)N([C@H](C)CO)C[C@@H]1C	·	·	·	·	–
C[C@H]1CN([C@@H](C)CO)C(=O)c2cccc(NS(=O)(=O)c3ccccc3)c2O[C@@H]1CN(C)C(=O)Nc1ccc2c(c1)OCO2	·	·	·	·	57
CCOC(=O)C1CCN(C(=O)c2ccc3c(Cl)c4c(nc3c2)CCCC4)CC1	316	–	–	–	–
COc1cc2c(cc1OC)CN(c1ncccc1[N+](=O)[O-])CC2	–	–	93	–	?
